# Screening data as filed in PubChem BioAssay.
# Hits are enriched below; roughly 0.39% of the tested compounds scored in any of these assays.
# USP2a inh: inhibitors of human ubiquitin-specific protease USP2a. 330,000 tested, 0.01% active. USP2 core, Ub-CHOP2 coupled fluorogenic reporter, 485/531. Potency, µM (titrated, usually from 38.3 µM), for the others: at the top dose activity change, negative = inhibition, usual class: inhibitors. AID 463254. O75604;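 further: plate controls were DMSO wells for no effect and full inhibition by NEM control for full effect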
#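 Cell-free coupled assay: 10nM USP2 core preincubated 30min RT with compound in Tris-HCl pH 8.0/CaCl2/CHAPS buffer, then 25nM Ub-CHOP2 and 25nM reporter substrate; fluorescence (Ex 485/Em 531) read after 60min RT, normalized to NEM inhibition, concentration-response curves fitted.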
# GLS inhibitor: blocks human kidney-isoform glutaminase activity; AID 624170; Potency, µM (top dose mostly 45.5 µM), without a hit: top-dose activity change, negative = inhibition, hits mostly inhibitors; GLS enzymatic activity, qHTS titration; 410,000 tested, 0.21% active; further: on the % scale 0 is the no-effect control and ±100 the full control effect
#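 Two-point fluorescence kinetic (t0, 30 min RT) for hKGA; glutamate detected via glutamate oxidase–HRP–Amplex Red. Substrate: 1 mM L-glutamine solution; buffer 45 mM KH2PO4, pH 8.2.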
# p53 reactivator: restores transcriptional activity of mutant p53. H1299 p53-A138V BP100-luciferase reporter, luminescence, 24 h. Potency, µM (doses to about 92.2 µM), for inactives: at the highest dose activity change, positive = activation, actives largely listed as activators. 320,000 tested, 0.063% active. AID 504706; further: % of control where 0% means no effect; nearly all actives have a fitted effect of over 45% in size
#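 H1299 (p53-null), stable ts p53-A138V + BP100-Luc; 1000 cells/well, Opti-MEM/10% FBS; cpd 4 pt, 1:5; 24 h, 37 deg C, 5% CO2; detection reagent 10 min RT; luminescence.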
# Tb PFK inh: blocks T. brucei phosphofructokinase | O15648 | T. brucei PFK, ADP-Glo luminescence | Potency, µM (top dose mostly 57.5 µM), for inactives: at the top dose activity, negative = inhibition, most hits filed as inhibitors | 330,000 tested, 0.17% active | AID 485367;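 further: 0% = uninhibited 1x PFK enzyme wells and -100% = no-enzyme wells; nearly all actives have a fitted effect of over 60% in size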
# Target sequence (O15648 whole entry, looked up): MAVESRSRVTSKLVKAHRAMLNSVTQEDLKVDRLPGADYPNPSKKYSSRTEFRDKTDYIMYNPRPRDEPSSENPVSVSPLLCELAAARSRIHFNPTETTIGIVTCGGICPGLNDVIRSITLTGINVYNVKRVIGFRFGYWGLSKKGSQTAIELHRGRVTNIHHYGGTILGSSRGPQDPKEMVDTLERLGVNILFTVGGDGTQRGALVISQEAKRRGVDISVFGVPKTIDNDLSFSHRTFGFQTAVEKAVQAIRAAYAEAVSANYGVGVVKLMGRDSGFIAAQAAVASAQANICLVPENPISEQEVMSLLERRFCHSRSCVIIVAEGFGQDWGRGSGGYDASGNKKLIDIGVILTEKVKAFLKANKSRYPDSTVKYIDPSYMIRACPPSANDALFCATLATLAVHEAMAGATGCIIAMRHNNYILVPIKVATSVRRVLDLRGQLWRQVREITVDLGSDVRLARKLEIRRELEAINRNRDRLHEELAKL
#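 1.25 nM PFK with 0.5 mM F6P and 0.1 mM ATP in 0.1 M TEA pH 8.0, 5 mM MgCl2, incubated 45 min at room temperature; ADP measured by ADP-Glo luminescence; compounds titrated up to 57 uM.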
# Starred values were filed as active, the others as inactive; ? = inconclusive; nt = no result given. The call rests on the fitted dose curve; in most records, active means well fitted curve in the direction sought with a large enough effect; inconclusive means small, poorly fitted or top-dose-only effect, or another doubt; inactive means no such curve, though single readings can be large; an effect the other way counts as inactive or inconclusive. Potency means the concentration at half of the fitted maximal effect.
SMILES,USP2a inh,GLS inhibitor,p53 reactivator,Tb PFK inh
O=C1CC(C(=O)N2CCN(c3ccccc3Cl)CC2)CN1Cc1ccccc1 (stereo not given),1%,0%,4%,6%
Cc1ccc(NC(=O)CSc2nnc(-c3cc4occc4n3C)n2-c2ccccc2C)c(Cl)c1,nt,-4%,nt,nt
Cc1ccc(-c2ccc(/C=C3/NC(=O)NC3=O)o2)cc1[N+](=O)[O-],2%,5%,-12%,15%
COc1ccc(CNC(=S)N/N=C(/C)c2ccccc2)cc1,1%,3%,28µM*,1%
c1ccc(CSc2snnc2-c2ccccc2)cc1,1%,18%,?,6%
O=C(O)c1ccc(N2CCCCC2)cc1O,0%,9%,16%,-10%
O=C(CCNc1ccc(Cl)cc1)c1cccs1,1%,9%,16µM*,12%
Cc1ccc2nc(-c3ccc(NC(=O)COC(=O)c4ccc([N+](=O)[O-])o4)cc3)sc2c1,3%,-2%,3.2µM*,8%
O=C(N/N=C/c1ccc(Cl)cc1Cl)c1ccncc1,2%,0%,1%,2%
C#CCOCCOCCOCCNc1nc(N2CCN(C(=O)CCCCCCCCCCNC(=O)[C@H]([C@@H](C)CC)n3cc(CCCCCN)nn3)CC2)nc(N2CCN(C(=O)CCCCCCCCCCNC(=O)[C@H]([C@@H](C)CC)n3cc(CCCCN=C(N)N)nn3)CC2)n1,?,nt,-19%,15%
CN=c1scc(-c2ccccc2F)n1/N=C/c1ccc(O)c(O)c1O,13µM*,-30%,11%,-18%
O=C(O)c1ccc2c(c1)C(=O)N([C@H](Cc1c[nH]c3ccccc13)C(=O)O)C2=O,8%,nt,nt,5%
COc1ccccc1CNC(=O)c1ccc(-c2nc(CN3CCc4ccccc43)c(C)o2)cc1,nt,1%,nt,nt
Oc1ccc(Cl)cc1C1=NNC(c2ccc(Cl)cc2)C1 (stereo not given),0%,-3%,28µM*,4%
O=C(c1ccccc1)N1CCCc2ccccc21,-1%,-2%,-3%,0%
COc1ccc(/C=C/C(=O)C2C(=O)C=C(C)OC2=O)cc1O (stereo not given),2%,7.1µM*,?,-10%
O=C(O)COc1ccc2c(c1)O/C(=C\c1cccs1)C2=O,2%,22%,-5%,2%
c1coc(-c2ccc3nncn3c2)c1,nt,6.3µM*,nt,nt
O=C(CSc1ccc2ccccc2c1)NCCc1ccc(O)c(O)c1,-1%,1.4µM*,3%,-23%
COc1ccccc1Cn1c(=O)c2ccccc2n2c(SCC(=O)N3CCCCC3)nnc12,-4%,16µM*,-9%,12%
CC(C)(C)c1ccc(S(=O)(=O)NCc2ccc3c(c2)CCN3C(=O)c2ccccc2)cc1,nt,7%,nt,nt
O=C(O)c1cc(=O)c2c3nc4ccccc4oc-3cc(=O)c2[nH]1,nt,28µM*,nt,nt
CC1=C(C#N)C(=O)NC(=O)/C1=C\c1ccc(-c2cc(C)c(C)cc2[N+](=O)[O-])o1,-1%,11µM*,4%,-12%
O=[N+]([O-])c1ccccc1/C=N\Nc1nccs1,1%,-15%,nt,2%
Cc1oc(/C=N/NC(=O)CC2(C)OCCO2)cc1Br,3%,0%,-3%,6%
Cc1ccn2c(Nc3ccc4c(c3)OCO4)c(-c3ccccn3)nc2c1,?,11µM*,20µM*,1%
